# Compound activity from PubChem.
# MCF10A rerep: A quantitative high throughput screen for small molecules that induce DNA re-replication in MCF 10a normal breast cells | MCF 10A DNA re-replication, Hoechst nuclear intensity, 48 h | Potency, µM (titrated, usually from 46.1 µM), hits mostly activators | 350,000 compounds, 2.9% hits | AID 624296, 2012; further: nearly all actives have a fitted effect of over 50% in size
# KB-3-1 tox: qHTS assay for MDR1-selective chemotherapeutics: Primary screen using the parental adenocarcinoma cell KB-3-1 | 400,000 compounds, 1.4% hits | KB-3-1 viability, CellTiter-Glo ATP luminescence, 72 h | Potency, µM (series often up to 46.1 µM), actives largely listed as cytotoxic | AID 1347075, 2019; further: nearly all actives have a fitted effect of over 60% in size
#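 Parental KB-3-1 viability, qHTS format: 72 h compound exposure, 37 °C; CellTiter-Glo; media-only wells and DMSO plates as controls; concentration-effect fits on corrected data.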
# SW480 rerep: A quantitative high throughput screen for small molecules that induce DNA re-replication in SW480 colon adenocarcinoma cells; SW480 DNA re-replication, Hoechst DNA content imaging, 48 h; Potency, µM (doses to about 46.1 µM), actives largely listed as activators; 340,000 compounds, 1.8% hits; AID 624297, 2012; further: nearly all actives have a fitted effect of over 55% in size
#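 Image-based DNA-content assay: after two days of treatment, nuclei were labelled with the DNA dye Hoechst and imaged, and hits were compounds raising the count of nuclei showing high fluorescence intensity.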
# ALOX12 inh: Primary qHTS assay for inhibitors of human arachidonate 12S-lipoxygenase (ALOX12): Round 2; purified 12hLO, xylenol orange hydroperoxide absorbance; Potency, µM (titrated, usually from 108 µM), actives largely listed as inhibitors; 580,000 compounds, 1.1% hits
# Target sequence (P18054 whole entry, looked up): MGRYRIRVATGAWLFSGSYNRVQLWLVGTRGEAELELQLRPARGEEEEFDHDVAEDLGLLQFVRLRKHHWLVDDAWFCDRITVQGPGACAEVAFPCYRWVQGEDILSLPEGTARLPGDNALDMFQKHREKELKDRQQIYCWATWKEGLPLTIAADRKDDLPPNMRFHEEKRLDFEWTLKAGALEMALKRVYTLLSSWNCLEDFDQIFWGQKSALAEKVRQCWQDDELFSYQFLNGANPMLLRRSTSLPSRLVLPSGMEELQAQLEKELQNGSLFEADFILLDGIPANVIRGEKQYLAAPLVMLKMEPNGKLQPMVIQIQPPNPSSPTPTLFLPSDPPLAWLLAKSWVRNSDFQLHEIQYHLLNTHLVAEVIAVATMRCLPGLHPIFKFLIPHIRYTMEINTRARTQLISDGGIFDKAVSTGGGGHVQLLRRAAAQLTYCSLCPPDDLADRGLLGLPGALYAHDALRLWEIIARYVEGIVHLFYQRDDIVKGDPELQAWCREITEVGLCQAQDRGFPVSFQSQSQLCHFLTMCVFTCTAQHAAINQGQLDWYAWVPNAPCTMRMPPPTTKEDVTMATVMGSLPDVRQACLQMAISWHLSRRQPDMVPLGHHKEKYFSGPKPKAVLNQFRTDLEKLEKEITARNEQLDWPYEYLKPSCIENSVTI
#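 Purified human 12hLO at 150 nM in 25 mM Hepes, 0.01% Triton X-100, pH 7.0, preincubated 15 min at room temperature with compound. Reaction started with 40 uM arachidonic acid, 30 min at room temperature. Hydroperoxide measured by Fe-xylenol orange, 573/405 nm absorbance ratio.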
# KB-V1 MDR tox: qHTS assay for MDR1-selective chemotherapeutics: Primary screen using the drug-selected MDR subline cells KB-V1. AID 1347076, 2019. Potency, µM (series often up to 46.1 µM), hits mostly cytotoxic. 400,000 compounds, 3.4% hits. KB-V1 MDR cells viability, CellTiter-Glo, 72 h; further: nearly all actives have a fitted effect of over 60% in size
#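 KB-V1, DMEM (no phenol red) + 10% FBS; cpd pin-transferred, titration series; 72 h, 37 degrees C; CellTiter-Glo, luminescence. Data normalized, curve-fit.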
# PINK1 expr mod: A Quantitative High throughput Screen to Identify Chemical Modulators of PINK1 Expression; PINK1 immunofluorescence, high-content cytometry, 24 h; Potency, µM (highest dose often 76.6 µM), most hits filed as activators; 410,000 compounds, 0.2% hits; AID 624263, 2012; active means well fitted activation curve with a large enough effect; inconclusive means small, poorly fitted or top-dose-only effect; cell line not stated here; further: nearly all actives have a fitted effect of over 65% in size
#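 Cells are seeded, rested 12 hours, then given compound at five concentrations or DMSO for 24 hours. After fixation, blocking and antibody staining, PINK1 amount and mitochondrial localization are scored; CCCP serves as control.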
# A number is an active result; i = inactive; ? = inconclusive; nt = no result shown; [ ] = dose if it differs, or a comment. The list is not random: actives were taken first. Their share in the collection is about 5.8%. Unless noted, the call rests on the fitted dose curve; in most records, active means well fitted curve in the direction sought with a large enough effect; inconclusive means small, poorly fitted or top-dose-only effect, or another doubt; inactive means no such curve, though single readings can be large; an effect the other way counts as inactive or inconclusive.
SMILES,MCF10A rerep,KB-3-1 tox,SW480 rerep,ALOX12 inh,KB-V1 MDR tox,PINK1 expr mod
O=C(CSc1ccc(-c2ccco2)nn1)Nc1ccccc1,i,i,i,i,18µM,i
O=C(/C=C/c1ccc(Cl)cc1Cl)c1cc(Cl)ccc1O,nt,nt,nt,i,nt,nt
O=C(Nc1cccc(F)c1)Nc1ccc2n(c1=O)C[C@H]1C[C@@H]2CN(C(=O)c2ccc(F)cc2)C1,nt,nt,nt,i,nt,nt
Cc1ccc(-c2csc(N3CCN(CCCn4c(-c5ccncc5)nc5ccccc54)CC3)n2)cc1,23µM,?,?,i,18µM,i
CC(=O)N1/C(=C/c2ccc(N(C)C)cc2)C(=O)c2ccccc21,?,?,2.06µM,i,i,i
CN(C)CCCNc1oc(-c2ccc([N+](=O)[O-])cc2)nc1C#N,nt,nt,nt,i,nt,nt
O=C(CCNS(=O)(=O)c1ccc(Br)s1)N1CCCCC1,i,i,i,i,i,i
COc1cc([N+](=O)[O-])ccc1NC(=S)Nc1cc(C(=O)OC(C)C)cc(C(=O)OC(C)C)c1,?,?,i,?,?,16µM
CCn1c(=O)c(C(=O)Nc2ncccc2O)c(O)c2ccccc21,?,i,i,i,i,i
C[C@H]1CN([C@@H](C)CO)C(=O)Cc2cc(NC(=O)CCC(F)(F)F)ccc2O[C@H]1CN(C)S(=O)(=O)c1ccc(F)cc1,14.6µM,5.17µM,?,i,i,i
c1ccc(Cc2nn3c(Cn4nnc5ccccc54)nnc3s2)cc1,i,i,i,56µM,23µM,i
CC(C)(C)c1ccc(N=C2SCC(=O)N2Cc2cccs2)cc1,23µM,i,?,i,?,i
Cc1cccc(-c2nc(CN3CCCC(C(=O)NC4CCC(C)CC4)C3)c(C)o2)c1 (centres undefined),?,i,?,?,21µM,i
Cc1cc(N2CCCC2)nc2ccc(NC(=S)NC(C)C)cc12,?,i,?,i,i,i
c1ccc(CCCN2CCN(c3ccccn3)CC2)cc1,?,i,i,4.47µM,i,i
COc1cccc(CNC(=O)Cc2ccc(-c3ccccc3)cc2)c1,10.3µM,?,?,i,?,i
CC(=O)Oc1ccc(OC(C)=O)c(SCCCCCN2CCOCC2)c1,4.1µM,i,?,?,i,i
N#Cc1c(N)oc(-c2ccc3c(c2)OCO3)c1-c1ccc2c(c1)OCO2,i,i,i,?,16µM,i
CC(C(=O)Nc1ccc(Cl)cc1)c1ncc(C(F)(F)F)cc1Cl (centres undefined),?,i,?,i,25.9µM,i
CCOC(=O)c1cc2c(=O)n3cccc(C)c3nc2n(Cc2ccco2)c1=NC(=O)c1ccccc1,8.2µM,i,?,?,?,i
O=C(NCc1cccs1)c1cc2ccccc2oc1=O,nt,nt,nt,i,nt,nt
Cc1cc(S(=O)(=O)NCC(c2ccccc2)c2ccccc2)ccc1-n1cnnn1,i,i,i,i,18µM,i
CCc1ccccc1NC(=O)CCS(=O)(=O)c1ccc2c(c1)CCN2C(=O)C1CC1,nt,nt,nt,i,nt,nt
O=C(NCc1ccc(F)c(F)c1)C1Cc2c(-c3ccc4c(c3)OCO4)ccnc2O1 (centres undefined),nt,8.2µM,nt,i,4.11µM,i
Cc1ccc(-c2cc(-c3ccc(C)o3)nc(N)c2C#N)cc1,?,i,23µM,1µM,i,i
SMILES,MCF10A rerep,KB-3-1 tox,SW480 rerep,ALOX12 inh,KB-V1 MDR tox,PINK1 expr mod
CC(C)c1ccc(CN2CCc3ncc(C(=O)NCc4ccccc4)n3CC2)cc1,nt,nt,nt,i,nt,nt
Oc1c(N=Nc2ccccn2)ccc2ccccc12,13µM,1.2µM,?,i,?,i
CN(C)c1ccc(/C=C2\N=C(c3ccc(Cl)c([N+](=O)[O-])c3)NC2=O)cc1,i,?,i,i,i,i
Cc1oc2cc(OCC(=O)NCC(O)CO)ccc2c(=O)c1Oc1ccccc1 (centres undefined),nt,nt,nt,i,nt,nt
Cc1ccc(NC(=O)c2cc(C)n(-c3ccccc3)c2C)cc1,3.3µM,i,i,i,i,i
C(=C\c1ccccc1)/CN1CCN(C(c2cc3ccccc3o2)c2nnnn2Cc2ccccc2)CC1 (centres undefined),nt,i,nt,i,16µM,i
CCCN1CN(c2ccccc2)C(=S)N(c2ccccc2)C1,i,i,3.7µM,?,i,i
C=CCn1c(=N)c(C#N)cc2c(=O)n3ccccc3nc21,?,i,?,i,i,i
O=C(O)c1ccc(-c2ccc(Cl)cc2Cl)o1,i,i,i,?,i,i
c1ccc2oc(-c3ccc4nc[nH]c4c3)nc2c1,i,i,i,i,i,i
Cc1ccc(NC(=O)c2nn(C)c3c2CCc2sccc2-3)cc1F,nt,nt,nt,i,nt,nt
CCc1ccc(-c2nc(CN3CCC(C(=O)N4CCN(c5ccccn5)CC4)CC3)c(C)o2)cc1,?,?,i,i,i,nt
Cc1ncc([N+](=O)[O-])n1CCOC(=O)c1cc(Cl)cc(Cl)c1N,i,i,i,32µM,i,i
Cc1ccc(-c2nc(C)sc2CC(=O)OCC(=O)Nc2cccc([N+](=O)[O-])c2)cc1,i,i,i,i,i,i
Cc1ccccc1Cn1nnc(C(=O)Nc2cccc(C)c2C)c1N,15µM,?,i,i,13µM,i
COc1ccc(C(=O)OCc2ccc(Br)cc2)cc1OC,nt,nt,nt,i,nt,nt
Cc1[nH]c2ccccc2c1C(=O)C(=O)Nc1ccc(F)c(Cl)c1,nt,nt,nt,i,nt,nt
N#C/C(=C\c1ccc(Sc2ccccc2)o1)c1nc2ccccc2[nH]1,i,i,i,?,i,?
CN(Cc1ccc(Br)s1)C(=O)CNC(=O)c1ccc2c(c1)OCO2,i,i,i,i,20.6µM,i
Cc1oc2c(c1C(=O)N(C)CC(=O)N1CCOCC1)CN(Cc1ccc(F)cc1)CC2,nt,nt,nt,i,nt,nt
CC1(C)Cc2nc3oc4c(=O)n(CC(=O)Nc5ccccc5)cnc4c3cc2CO1,i,?,i,i,i,i
COc1ccc(CN2C[C@@H]3C(=O)N(CCN4CCc5ccccc5C4)C(=O)[C@@H]3C2)c(OC)c1,nt,nt,nt,i,nt,nt
C#CCN(C)Cc1nc(C2(O)CCN(CC3CCCCC3)CC2)cs1,nt,nt,nt,i,nt,nt
COCCN[C@H]1C[C@@H]2c3[nH]c4ccccc4c3C[C@@H](C(=O)OC)N2[C@H](c2ccccc2)C1,nt,nt,nt,i,nt,nt
Cc1ccc(/C=C/C(=O)OC(C)C(=O)c2ccc(C)c(C)c2)o1 (centres undefined),nt,nt,nt,6.31µM,nt,nt
CCn1ncc(Br)c1C(=O)Nc1ccc(F)cc1F,16µM,i,21µM,i,?,i
CCc1ccc(C(=O)Cn2ccsc2=N)cc1,i,?,i,?,18µM,i
COc1ccccc1N1CCN(C(=O)c2ccc3nc[nH]c3c2)CC1,i,i,i,i,i,i
